# Results from PubChem BioAssay AID743397 (Broad Institute, 2014).
# The whole screen tested about 340,000 compounds, of which about 330 (0.097%) were called active.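 How the source made its calls: active means mean replicate inhibition of at least 30% and at least 1% of replicates passing that level; inconclusive means only one of the two criteria is met; inactive means neither criterion is met.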 The full list was thinned out, with actives kept by preference.
# Test system: Voltage-dependent L-type calcium channel subunit alpha-1D (CaV1.3) ICDI/IQ interaction
# Test: Primary screen for inhibitors of IQ motif and Ca2+-dependent inactivation inhibitor domain binding in CACNA1D, Förster resonance energy transfer in living cells, single-concentration test (AID 743397);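 further: 0% = median of the neutral control wells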
# Settings: HEK cells, CFP/YFP FRET ICDI-IQ, plate reader, 10 min; at 12.3 µM; stronger effect = higher value; percent FRET-ratio fall versus neutral wells
row,Compound,inhibition
1,Cc1ccc(N)cc1CN1CCN(c2ncc(Cc3ccccc3)cn2)CC1,-2.7% (inactive)
2,CCCCC[C@H](C)N1C[C@@H](COCc2ccccc2)Oc2cc(N3CC[C@@H](N(C)C)C3)ccc2S1(=O)=O,-7.78% (inactive)
3,COCc1[nH]nc2c1C(c1ccccc1)N(c1ccccc1)C2=O (stereo unspecified),-4.04% (inactive)
4,CCCCCCCCCOC1OC(CO)C(O)C(O)C1NC(C)=O (stereo unspecified),-5.79% (inactive)
5,COc1cccc(-c2cc(CNC(=O)[C@@H](Cc3ccccc3)NC(=O)[C@H]3O[C@@H](n4cnc(C(N)=O)n4)[C@H](O)[C@@H]3O)no2)c1,-2.93% (inactive)
6,COCCNC(=S)N(C)[C@H]1C[C@H]2c3[nH]c4ccccc4c3CCN2C[C@H]1[C@H](C)O,-5.06% (inactive)
7,COC(=O)C1=C(C(=O)OC)C2C=C(C(C)C)C1C(=O)C2(C)O (stereo unspecified),-3.68% (inactive)
8,CCOC(=O)c1ccc(-c2ccc3ncnc(N(C)Cc4sccc4C)c3c2)o1,-9.32% (inactive)
9,Cc1noc(C)c1NC(=O)Nc1ccc2c(c1)C(=O)N([C@H](C)CO)C[C@H](C)[C@H](CN(C)Cc1ccncc1)OCCCC[C@@H](C)O2,-5.78% (inactive)
10,COc1ccc(C2C3=C(CCCC3=O)N(CC(=O)O)C3=C2C(=O)CCC3)cc1,111% (active)
11,Cc1cccc(/C(N)=N/OC(=O)c2ccccc2Cl)c1,1.19% (inactive)
12,Cc1cc(Br)cn2c(Cc3ccccc3C(F)(F)F)c(-c3ccc(C#N)cc3)nc12,-10% (inactive)
13,Nc1[nH]c(C(=O)c2ccc(Br)cc2)c(-c2ccc3c(c2)OCO3)c1C(=O)NCCc1c[nH]c2ccccc12,-16.2% (inactive)
14,CN(C)C(=O)N1CCN(C(=O)[C@@H](Cc2ccccc2)NC(=O)[C@H]2O[C@@H](n3ccc(N)nc3=O)[C@H](O)[C@@H]2O)CC1,-3.39% (inactive)
15,OC(c1ccccc1)(c1ccccc1)C1CCN(CCCOc2ccc(-c3ccsc3)cc2)CC1,-9.67% (inactive)
16,COc1ccccc1CCn1cnc(-c2ccccc2)c1C(C)C,-7.51% (inactive)
17,O=C1[C@@H](c2ccccc2)[C@@H](c2ccccc2)N1c1ccccc1,-7.31% (inactive)
18,O=C(Nc1cccc([N+](=O)[O-])c1)Nn1cnnc1,-5.3% (inactive)
19,COC(=O)[C@]12C[C@H](CC(=O)NCc3ccc(OC)c(OC)c3)C(=O)N(Cc3ccccc3)C1=C[C@H](C(C)C)O[C@@H]2C1CC1,-11.2% (inactive)
20,Cc1nc(NC(=O)C(C)(C)C)sc1[N+](=O)[O-],-3.6% (inactive)
21,O=C(NNC(=O)c1ccc(Cl)nc1)c1ccc(Br)cc1,-6.15% (inactive)
22,O=C(NCc1ccccc1)[C@@H]1CCCN1C(=O)[C@H]1CCCN1C(=O)c1cccc(Cl)c1,-3.24% (inactive)
23,COc1ccc(C2=CN(Cc3ccccc3)C(c3ccc(OC)cc3)CC2=O)cc1 (stereo unspecified),-3.32% (inactive)

row,Compound,inhibition
1,Cc1ccc2nc(-c3ccc(CN4CCC(n5cc(-c6ccccc6)[nH]c5=O)CC4)cc3)c(-c3ccccc3)nc2c1,-15.6% (inactive)
2,CCOCCn1c(-c2ccccc2)nc2ccccc21,-20.2% (inactive)
3,CCCn1c(=O)c(-c2ccccc2)c(O)c2ccccc21,-7.92% (inactive)
4,Cc1cc(OC(=O)c2ccccc2Cl)ccc1N1C(=O)CCC1=O,66.2% (active)
5,Cn1c(=O)[nH]c(=O)c2c1nc(N1CCN(CCO)CC1)n2CCSc1nc2ccccc2s1,-4.96% (inactive)
6,C=CCN=C1NC(c2cccc(C(F)(F)F)c2)C(C(=O)OC)=C(C)N1C (stereo unspecified),-4.33% (inactive)
7,CCOC(=O)C1=C(C(=O)OCC)C2N(Cc3ccc(C#N)cc3)c3ccccc3[C@@]23C[C@@H](C(=O)OC)N(S(=O)(=O)c2ccc(F)cc2)C3=N1 (stereo partly specified),-8.5% (inactive)
8,Cc1ccc(NC(=O)N2c3ccccc3SC2c2ccco2)c(C)c1 (stereo unspecified),-10.9% (inactive)
9,COC(=O)C1=C(C)N(Cc2ccccc2C(F)(F)F)C(=NCc2ccc(C(F)(F)F)cc2)NC1c1ccc(F)cc1 (stereo unspecified),-9.8% (inactive)
10,CCOC(=O)[C@]12CCC=C1N(Cc1ccco1)C(=O)[C@H](CC(=O)NCc1cccc(C(F)(F)F)c1)C2,-5.22% (inactive)
11,C=CC1=CCN(S(=O)(=O)C(C)(C)C)[C@@H]1CCO,-4.63% (inactive)
12,CCCCCCCCN1C(=O)[C@@H](CC(=O)NCc2ccccc2)C[C@@]2(C(=O)OC)C1=C[C@H](C(C)(C)C)O[C@@H]2C,-8.36% (inactive)
13,C[C@H](O)[C@@H]1C(=O)N2CCc3c([nH]c4c(-c5ccc6c(c5)OCO6)cccc34)[C@@H]2C[C@@H]1N(C)C(=O)c1ccco1,-4.05% (inactive)
14,CCCCCCCCN1C(=O)[C@@H](CC(=O)NCc2ccc(C)o2)C[C@@]2(C(=O)OC)C1=C[C@H](C(C)(C)C)O[C@@H]2C,-10.3% (inactive)
15,COC(=O)[C@H](CC(C)C)NS(=O)(=O)c1c(F)cccc1F,-4.96% (inactive)
16,COC(=O)C1=C(C)NC(=S)NC1c1ccc(OC)cc1 (stereo unspecified),-4.39% (inactive)
17,CC(=O)c1ccc(S(=O)(=O)NCC2CCN(C(=O)C(=O)c3cccs3)CC2)cc1,-7.65% (inactive)
18,CCCN1C(=O)c2[nH]nc(-c3ccccc3)c2C1c1ccccc1 (stereo unspecified),-3.81% (inactive)
19,N#Cc1cccc(C(=O)NCC2CCN(C(=O)C(=O)c3cc4ccccc4o3)CC2)c1,-8.07% (inactive)
20,Nc1[nH]c(C(=O)c2ccccc2)c(-c2ccc(Cl)cc2Cl)c1C(=O)c1ccccc1,-17.7% (inactive)
21,C[C@@H]1CN([C@H](C)CO)C(=O)CCCn2cc(nn2)CO[C@H]1CN(C)C(=O)Nc1ccc(N2CCCCC2)cc1,-8.15% (inactive)
22,C[C@@H](CN1C2=NC[C@@H](Cc3ccccc3)N2C[C@H]1Cc1ccc(O)cc1)NC(=O)CCC1CCCCC1,-5.25% (inactive)
23,COc1ccc(S(=O)(=O)Nc2ccc3c(c2)C(=O)N([C@H](C)CO)C[C@H](C)[C@@H](CN(C)C)OCCCC[C@H](C)O3)cc1,-5.26% (inactive)
